Active and inactive are the calls of the source. Rule for the calls: active = hit-call score of the fitted dose curve at least 0.9, where 1 is the maximum; inconclusive = response in the unintended direction; inactive = score below 0.9.
Each molecule was assayed against Estrogen receptor beta (Homo sapiens) (UniProt Q92731) (assay: OT_ER_ERbERb_1440: Odyssey Thera (OT) 24-hour HEK293T Protein-Complementation Assay for Estrogen Receptor-beta/-beta Homodimer (AID 2283380);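 note: scored as signal increase over DMSO baseline for both agonists and antagonists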).
Estrogen receptor beta (Homo sapiens), sequence (Q92731 whole entry, looked up, the tested form may be a part): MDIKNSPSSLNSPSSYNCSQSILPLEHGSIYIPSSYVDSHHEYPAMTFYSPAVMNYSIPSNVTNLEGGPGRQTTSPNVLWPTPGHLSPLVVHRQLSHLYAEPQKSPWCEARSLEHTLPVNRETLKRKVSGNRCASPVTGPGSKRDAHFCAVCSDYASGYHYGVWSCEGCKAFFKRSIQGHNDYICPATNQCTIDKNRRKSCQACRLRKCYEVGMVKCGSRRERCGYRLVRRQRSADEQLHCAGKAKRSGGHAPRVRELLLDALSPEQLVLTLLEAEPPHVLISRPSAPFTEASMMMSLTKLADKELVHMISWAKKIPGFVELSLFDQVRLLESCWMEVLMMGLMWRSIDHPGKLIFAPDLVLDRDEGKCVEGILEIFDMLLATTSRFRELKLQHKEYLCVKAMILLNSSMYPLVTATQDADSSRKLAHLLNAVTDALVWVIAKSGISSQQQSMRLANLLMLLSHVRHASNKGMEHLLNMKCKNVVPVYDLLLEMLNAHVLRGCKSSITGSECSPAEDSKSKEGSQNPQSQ
Procedure: OT_ER_ERbERb_1440 is a cell-based assay that uses HEK293T, a human kidney cell line, with measurements taken at 24 hours after chemical dosing in a 384-well plate.OT_ER_ERbERb_1440 is one of one assay component(s) measured or calculated from the OT_ER_ERbERb_1440 assay. It is designed to make measurements of protein fragment complementation, a form of binding reporter, as detected with fluorescence intensity signals by Protein-fragment Complementation technology.Data from the assay component OT_ER_ERbERb_1440 was analyzed into 1 assay endpoint. This assay endpoint, OT_ER_ERbERb_1440, was analyzed in the positive analysis fitting direction relative to DMSO as the negative control and baseline of activity. Using a type of binding reporter, measures of receptor for gain-of-signal activity can be used to understand the binding at the pathway-level as they relate to the gene ESR2. Furthermore, this assay endpoint can be referred to as a primary readout, because the performed assay has only produced 1 assay endpoint. To generalize the intended target to other relatable targets, this assay endpoint is annotated to the nuclear receptor intended target family, where the subfamily is steroidal.
Protein-fragment complementation assay, or PCA, is a method for the identification and quantification of protein-protein interactions. In the PCA, the proteins of interest ("bait" and "prey") are each covalently linked to fragments of a third protein (e.g. DHFR, which acts as a "reporter"). Interaction between the bait and the prey proteins brings the fragments of the reporter protein in close proximity to allow them to form a functional reporter protein whose activity can be measured. The OT ER beta / ER beta assay is a homodimer PCA of the ligand binding domain (LBD; amino acids 310-547) of human ER beta stably expressed in HEK293T cells. […] Cells are fixed in 4 percent formaldehyde and stained with Draq5 (BioStatus) to identify cells prior to signal detection. Fluorescent signal in the basal state of the assay is very low and is primarily punctuate and cytoplasmic. Modulation of this assay is quantified as an increase in mean fluorescence intensity in the nucleus (for agonists) or in the nucleus and cytoplasm (antagonists) relative to vehicle controls, and can be quantified on a high content imaging device or a laser scanning cytometer. The latter instrument is favored for this assay because of the rapid mode of data acquisition, the ability to acquire data from the entire cell population in a well (as opposed to a fraction of the well on the high content devices) and the larger dynamic range typically achieved with this instrument. To assess sensitivity of the ER beta/ER beta LBD assay to ligand, cells were treated with the ER agonist 17- beta-estradiol (E2) in 10-point concentration- response format for 24 hours and monitored response on a laser scanning plate cytometer (Acumen eX3; TTP Lab Tech).
With `CO[Si](OC)(OC)c1ccccc1` the outcome was “inactive”.
For `CC1=CC[C@H]2C[C@@H]1C2(C)C`, the outcome was “inactive”.
With `O=C(c1ccccc1)C1CCC1` the outcome was “inactive”.
`O=S(=O)(O)c1ccccc1C=Cc1ccc(-c2ccc(C=Cc3ccccc3S(=O)(=O)O)cc2)cc1` was tested, and the outcome was “inactive”.
In the case of `CCCCCCCC[N+](C)(CCCCCCCC)CCCCCCCC`, the outcome is reported as “inactive”.
In the case of `O=S1(=O)OC(c2ccc(O)cc2)(c2ccc(O)cc2)c2ccccc21`, the outcome is reported as “inactive”.
For `CCOC(=O)CC`, the outcome was “inactive”.
For `CCCCCCCC/C=C\CCCCCCCC(=O)O`, the outcome was “inactive”.
For `Cc1cc(C)c(C(=O)O)c(C)c1`, the outcome was “inactive”.
`CCCCCCCCO[C@@H]1O[C@H](CO)[C@@H](O)[C@H](O)[C@H]1O` was tested, and the outcome was “inactive”.
In the case of `CN(C)c1ccc(C(=N)c2ccc(N(C)C)cc2)cc1`, the outcome is reported as “inactive”.
`CC1=NN(c2cc(S(=O)(=O)O)ccc2Cl)C(=O)C1N=Nc1ccccc1` (stereo not given) was tested, and the outcome was “inactive”.
`CCCCCCCC/C=C\CCCCCCCC(=O)OCCO` was tested, and the outcome was “inactive”.
For `Cc1ccc(C(C)c2ccc(C)c(C)c2)cc1C`, the outcome was “inactive”.
With `CNC(=S)NN` the outcome was “inactive”.
For `CN(C)c1ccc(N=Nc2ccccc2C(=O)O)cc1`, the outcome was “inactive”.
In the case of `NC(=O)c1ccccc1O`, the outcome is reported as “inactive”.
For `Cc1ccc(N/N=c2\c(=O)cc/c(=N/Nc3ccc(S(=O)(=O)O)cc3)c2=O)c(C)c1`, the outcome was “inactive”.
`C=C1C2CCC(C2)C1(C)C` (stereo not given) was tested, and the outcome was “inactive”.
With `CCOC(=O)Cc1cccc2ccccc12` the outcome was “inactive”.
In the case of `O=c1cc(-c2ccccc2)oc2ccccc12`, the AC50 is reported as 49.2 µM (active).
For `CC(C)=CCC[C@H](C)CCO`, the outcome was “inactive”.
In the case of `CC(C)(C)c1ccc(OC(=O)c2ccccc2O)cc1`, the AC50 is reported as 32 µM (active).
For `CCO[Si](C)(OCC)OCC`, the outcome was “inactive”.
`CCCCC(CC)CCC(CC(C)C)OS(=O)(=O)O` (stereo not given) was tested, and the outcome was “inactive”.
With `c1c[nH]cn1` the outcome was “inactive”.
`Oc1ccc(Cl)cc1Cc1cc(Cl)ccc1O` was tested, and the AC50 was 11.9 µM (active).
For `OC1CCCC1`, the outcome was “inactive”.
With `O=C1CCCC1` the outcome was “inactive”.
With `CC(=O)OC(C)C` the AC50 was 25.9 µM (active).
For `CC(C)(C)c1ccc(N)cc1`, the outcome was “inactive”.
`CC(C)(C)c1ccc(-c2ccc(C(C)(C)C)cc2)cc1` was tested, and the outcome was “inactive”.
With `CCCc1ccc(OC)cc1` the outcome was “inactive”.
With `CC/C=C\C/C=C\C/C=C\CCCCCCCC(=O)O` the outcome was “inactive”.
With `CC(=O)[C@H]1[C@H](C#N)C[C@H]2[C@@H]3CC=C4C[C@@H](O)CC[C@]4(C)[C@H]3CC[C@@]21C` the outcome was “inactive”.
For `O=C(C(Cl)Cl)N1CCOC12CCCCC2`, the outcome was “inactive”.
`CCCCCCCOC(=O)CCC` was tested, and the outcome was “inactive”.
With `O=C(C=Cc1ccccc1)OCc1ccccc1` the outcome was “inactive”.
For `O=C(O)CCCC[C@@H]1SC[C@@H]2NC(=O)N[C@@H]21`, the outcome was “inactive”.
With `Cn1c([N+](=O)[O-])cnc1COC(N)=O` the outcome was “inactive”.

— PubChem BioAssay (EPA / NIEHS)
